Compound activity: PubChem, The Scripps Research Institute Molecular Screening Center
GPR151 activ: human GPR151 activation. Q8TDV0. PathHunter beta-arrestin GPR151 cells, luminescence. activation, % at 11.2 µM. hit rate 1% among 650,000. AID 1508602; in the data active means activation above about 4.9%;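 further: 0% = median of compound wells and 100% = cells with positive control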
FBW7 activator: human FBW7 E3 ligase activation, primary screen. Q969H0. AlphaScreen FBW7–phospho-cyclin E peptide binding, activator screen. normalized activity (activation), % at 26.1 µM. hit rate 0.13% among 650,000; in the data active means normalized activity above about 1.9%;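 further: purified mutant Fbw7 with reduced substrate affinity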
Target sequence (Q969H0 whole entry, looked up): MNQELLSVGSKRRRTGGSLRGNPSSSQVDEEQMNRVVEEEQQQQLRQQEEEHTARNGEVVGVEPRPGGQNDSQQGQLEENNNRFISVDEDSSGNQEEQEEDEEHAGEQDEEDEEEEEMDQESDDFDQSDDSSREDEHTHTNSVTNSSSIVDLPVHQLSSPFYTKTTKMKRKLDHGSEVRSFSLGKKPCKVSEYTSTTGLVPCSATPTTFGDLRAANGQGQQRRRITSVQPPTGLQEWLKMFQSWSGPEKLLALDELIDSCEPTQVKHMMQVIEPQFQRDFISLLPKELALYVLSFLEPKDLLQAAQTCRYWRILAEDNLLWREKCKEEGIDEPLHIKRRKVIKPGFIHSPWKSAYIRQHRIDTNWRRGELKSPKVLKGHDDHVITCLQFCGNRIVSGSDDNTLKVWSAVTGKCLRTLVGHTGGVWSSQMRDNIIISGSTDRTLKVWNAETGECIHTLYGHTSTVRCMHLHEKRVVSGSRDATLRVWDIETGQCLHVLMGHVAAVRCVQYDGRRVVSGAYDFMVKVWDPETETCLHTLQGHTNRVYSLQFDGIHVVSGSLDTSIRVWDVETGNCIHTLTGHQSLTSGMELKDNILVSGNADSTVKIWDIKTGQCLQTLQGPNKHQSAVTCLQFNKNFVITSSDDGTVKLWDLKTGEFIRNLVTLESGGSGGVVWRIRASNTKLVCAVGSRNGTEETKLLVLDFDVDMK
MITF primary: human MITF inhibition, primary screen. O75030. AlphaScreen MITF homodimerization, bead proximity signal. inhibition, % at 2.6 µM. hit rate 0.91% among 650,000. AID 1259374; in the data active means inhibition above about 50%;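 further: 0% = vehicle wells with protein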
TEAD-YAP inh: TEAD-YAP interaction inhibition. inhibition, % at 9.12 µM. HEK-TIYL cells, TEAD-Gal4/YAP UAS-luciferase luminescence. hit rate 1.4% among 640,000; in the data active means inhibition above about 32%;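 further: 0% = median of test compound wells and 100% = reference inhibitor wells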
Numbers without * were called inactive. An excerpt weighted towards active compounds, which were near 3.5% of everything screened.

SMILES | GPR151 activ | FBW7 activator | MITF primary | TEAD-YAP inh
CCOC(=O)c1sc(NC(=O)c2cccc3ccccc23)nc1C | 4 | 0 | -10 | 42*
CCCN1Cc2cccc(C(=O)O)c2C1=O | 1 | 1 | 17 | 2
O=C(O)c1ccc([C@@H]2Nc3ccc(F)cc3[C@@H]3C=CC[C@@H]32)cc1 | -1 | -1 | 66* | 4
CC(=O)Nc1ccc(NC(=O)c2ccc(F)cc2)nc1 | 0 | 0 | 6 | -26
CCOc1ccc(S(=O)(=O)Nc2cc(F)ccc2F)c2cccnc12 | 0 | 0 | -17 | -8
Cc1c(C(=O)NCc2cccnc2)oc2ccc3c(c12)C(=O)CC1(CCCC1)O3 | 0 | 0 | 5 | 40*
COc1ccc(CCNc2cc(-c3ccc(OC)nc3)nc(N)n2)cc1 | -1 | 0 | 0 | 51*
CN1CC(=O)N2CCN(C(=O)c3cccc4ccccc34)C[C@@H]2C1=O | 0 | 0 | 12 | -4
O=C(N/N=C\c1ccc(F)cc1)c1ccccn1 | -4 | 0 | 8 | -8
O=C(N/N=C/c1ccccc1O)c1n[nH]c2c1CCC2 | -1 | -1 | 18 | 33*
CCN1/C(=C/C=C/c2sc3c(C)cccc3[n+]2CC)Sc2c(C)cccc21 | -1 | 0 | 33 | 44*
CCC(=O)Nc1cc(-c2nc3cc(C(C)C)ccc3o2)ccc1Cl | 0 | 0 | -3 | 46*
CCOC(=O)c1[nH]c(C)c(CN(C2CCCCC2)S(C)(=O)=O)c1C | 0 | 0 | 5 | 52*
COc1ccc(C2CC(=O)C3=C(C2)NC(C)=C(C(=O)OC(C)C)C3c2cccc(Cl)c2)cc1OC (centres undefined) | 0 | 1 | 5 | 46*
COc1cccc2cc(C(=O)Nc3ccccc3)/c(=N/O)oc12 | -1 | 0 | 14 | 34*
CCn1c(NN)nc2c1c(=O)n(C)c(=O)n2C | -2 | 0 | 22 | 8
CCOC(=O)c1sc2nc(SCc3ccc(Cl)cc3)n(Cc3ccccc3OC)c(=O)c2c1C | 1 | 0 | 10 | 4
CCOc1ccc(S(=O)(=O)Nc2cc(OC)c(Cl)cc2OC)cc1 | 0 | 0 | 5 | 63*
CCC(NS(=O)(=O)c1cc(Br)cnc1N)c1cccs1 (centres undefined) | 0 | 0 | 15 | 5
CCC(C)NC(=O)CCc1c(C)nc2cc(-c3cccc(F)c3)nn2c1C (centres undefined) | 1 | 0 | 6 | 6
COc1ccc(C2=NN(C(=O)c3ccccc3Cl)C(c3cc4ccc(OC)cc4nc3Cl)C2)cc1 (centres undefined) | 0 | 0 | 15 | 8
COc1cc(OC)cc(C(=O)NN=C2CCN(C)CC2)c1 | 1 | 0 | 18 | 51*
Cc1ccnc(NC(c2ccncc2)c2ccc3ccc(C)nc3c2O)c1 (centres undefined) | 1 | 0 | 4 | 39*
O=C(CCC(=O)Nc1cc(C(F)(F)F)ccc1Cl)N/N=C\c1ccc(O)cc1O | 2 | 0 | 10 | 44*
COc1ccc2c(c1)C(c1cccs1)=NNC(c1ccncc1)=N2 | 0 | 0 | 10 | 7
SMILES | GPR151 activ | FBW7 activator | MITF primary | TEAD-YAP inh
COc1ccc(CC(=O)N2CCC3(CC2)OCc2cccc(OC)c2O3)cc1OC | 1 | 0 | 8 | 65*
CN(c1ncnc(N)c1[N+](=O)[O-])C1CCCCC1 | 0 | 0 | 4 | 54*
O=C(Nc1ccc(Oc2ccccc2)cc1)c1ccc(F)c(S(=O)(=O)NCc2ccc(F)cc2)c1 | -1 | 0 | 20 | 42*
Cc1ccc(C(=O)N/N=C/c2cc(Br)ccc2O)cn1 | 0 | -1 | 84* | 50*
Cc1ccc(-c2nnc(N3CCN(C(=O)CN4CCCC4)CC3)c3ccccc23)cc1 | 1 | 0 | 8 | 1
COc1cccc2sc(Nc3nc(-c4cccnc4)cs3)nc12 | 0 | 0 | 6 | 39*
COc1ccc(/C=C2/SC(=Nc3ccc(F)cc3)NC2=O)c(OC)c1 | 4 | 0 | 7 | 42*
COc1ccc(C2CC(=O)C3=C(C2)NC(C)=C(C(=O)OC(C)C)C3c2cccc(Br)c2)cc1OC (centres undefined) | 2 | 0 | -3 | 31
CN1CCN(C2CCN(c3cccc(Cl)c3)CC2)CC1CCO (centres undefined) | -1 | 0 | 16 | -7
COc1ccc(OCC(=O)Nc2cc(-c3nc4cc(C(C)C)ccc4o3)ccc2Cl)cc1 | 0 | 0 | -7 | 70*
CC(=O)Nc1nonc1-c1nc2ccccc2n1Cc1c(F)cccc1Cl | -1 | 0 | 3 | -6
Cc1[nH]ncc1-c1ccc(NC(=O)C2COc3c(F)cccc3C2)c(OCCN(C)C)c1 (centres undefined) | -2 | 0 | 0 | 0
COc1ccc(CCNc2nc3c(c(=O)n(C)c(=O)n3C)n2Cc2ccc(Cl)cc2Cl)cc1OC | 0 | 0 | 3 | -17
Cc1ccc(C(=O)c2c(C)nc3sccn23)cc1 | 3 | 0 | 2 | -14
CCOc1ccccc1N(CC(=O)N1CCN(c2ccccc2)CC1)S(C)(=O)=O | -2 | 0 | -1 | 9
Cn1cc(-c2cccc3cnc(Nc4ccc(-n5cnc(N6CCOCC6)n5)cc4)nc23)cn1 | 0 | 0 | 1 | 2
c1csc(-c2nc3cnccn3c2NCc2ccc3c(c2)OCO3)c1 | -1 | 0 | -3 | -18
O=C(NCCCc1cccnc1)c1ccc(-n2cc(NC(=O)C3CCOC3)cn2)cc1 (centres undefined) | -1 | 0 | 16 | 32*
O=C(NC(NCC1CCCO1)C(Cl)(Cl)Cl)c1ccco1 (centres undefined) | 0 | 0 | -13 | -4
O=C1NC(=O)N(Cc2ccccc2)C(=O)/C1=C/c1ccc(Br)o1 | -1 | -1 | 58* | 11
COc1cc(NC(=O)c2ccc3nc(-c4ccc(C(N)=O)cc4)sc3c2)cc(OC)c1OC | -1 | 0 | -3 | 46*
c1ccc(CNc2nc(Nc3ccc(-n4ccnc4)cc3)nc3c2ncn3-c2ccsc2)cc1 | 5 | 0 | 9 | 2
Cc1ccc(S(=O)(=O)Nc2cc(SCC(=O)O)c(O)c3ccccc23)c(C)c1 | -1 | 0 | 12 | -19
O=C1C=Cc2ccccc2/C1=C/c1nc2n(c1O)CCCCC2 | 4 | 0 | -11 | 5
O=C(CSc1nnc(-c2ccccc2O)n1-c1ccccc1)Nc1nccs1 | -1 | 0 | 2 | 54*
SMILES | GPR151 activ | FBW7 activator | MITF primary | TEAD-YAP inh
O=C(CSc1nc2ccccc2o1)Nc1ccccc1Cl | -1 | 0 | 3 | -41
Cc1ccc(OCCN2CCNCC2)c([N+](=O)[O-])c1 | 0 | 0 | 50 | -20
CC1CCN(Cc2cc(COC(C)C)c3cccnc3c2O)CC1 | -3 | -1 | 85* | 15
CCOc1cc(NC(=O)c2cnccn2)c(OCC)cc1NC(=O)Cc1ccccc1 | -1 | 0 | -14 | -6
CC12C=CC3(O1)C(C(=O)N(Cc1ccccc1Cl)C3C(=O)NC1CCCCC1)C2C(=O)Nc1ccc(Cl)c(Cl)c1 (centres undefined) | 0 | 0 | -8 | 4
O=C(NCCc1ccccc1)/C(=C/c1ccc(Cl)cc1)NC(=O)c1ccccc1 | -1 | 0 | 4 | 5
Cn1/c(=N\N=C/c2ccc(O)cc2)sc2ccccc21 | 2 | 1.9* | 10 | -22
CCN1/C(=C/c2ccc3ccc(C)cc3[n+]2CC)Sc2cc(OC)ccc21 | 3 | 0 | 33 | 87*
